According to PubChem BioAssay AID1159580 (chemical genetic matrix, 2015):
Values joined by “and” are separate entries in the source; they are usually repeats but may differ in a detail not shown here. Identical values can stand only once. The campaign covered roughly 5,500 compounds. About 2,000 (36%) were called active. About 18% were inconclusive and are not listed. Rule as the data show it: active = normalized growth mostly below about 0.91 (no sharp cut-off); inconclusive = no clear call, values can overlap the other calls; inactive = mostly above about 0.92. The list shows a part of the results.

Assay: chemical genetic growth profiling, strain panel (AID 1159580);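 also: tested at 20 µM; growth read once vehicle control cultures reached saturation at 30 °C; 1 = growth at the plate median or of vehicle wells; lower values mean less growth of the strain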
Conditions: S. cerevisiae deletion strains, growth OD

Measured: normalized growth

CCn1nc(C(=O)O)c(=O)c2cc3c(cc21)OCO3
inactive: locus YAL013W, strain DEP1, stronger effect = lower value 1.01 | locus YAL021C, strain ccr4, stronger effect = lower value 1 | locus YAL026C, strain drs2, stronger effect = lower value 0.999 | locus YAL030W, strain snc1, stronger effect = lower value 1.01 | locus YAL040C, strain CLN3, stronger effect = lower value 0.955 | locus YBL061C, strain skt5, stronger effect = lower value 1.02 | locus YBR009C, strain hhf1, stronger effect = lower value 0.989 | locus YBR021W, strain FUR4, stronger effect = lower value 1.03 | locus YBR023C, strain chs3, stronger effect = lower value 1.03 | locus YBR171W, strain sec66, stronger effect = lower value 1 | locus YBR229C, strain ROT2, stronger effect = lower value 1.01 | locus YBR231C, strain swc5, stronger effect = lower value 1.03 | locus YBR279W, strain paf1, stronger effect = lower value 1 | locus YCL011C, strain gbp2, stronger effect = lower value 0.987 | locus YCL016C, strain dcc1, stronger effect = lower value 0.99 | locus YCL029C, strain bik1, stronger effect = lower value 1.01 | locus YCL069W, strain vba3, stronger effect = lower value 1.01 | locus YCR088W, strain abp1, stronger effect = lower value 1 | locus YDL005C, strain med2, stronger effect = lower value 0.998 | locus YDL035C, strain GPR1, stronger effect = lower value 1 | locus YDL040C, strain nat1, stronger effect = lower value 1.01 | locus YDL074C, strain BRE1, stronger effect = lower value 1.04 | locus YDL101C, strain DUN1, stronger effect = lower value 1.01 | locus YDL134C, strain PPH21, stronger effect = lower value 1 | locus YDL185W, strain tfp1, stronger effect = lower value 1.03 | locus YDL192W, strain arf1, stronger effect = lower value 1.03 | locus YDR001C, strain nth1, stronger effect = lower value 0.996 | locus YDR069C, strain doa4, stronger effect = lower value 1.02 | locus YDR101C, strain arx1, stronger effect = lower value 0.992 | locus YDR137W, strain rgp1, stronger effect = lower value 0.949 | locus YDR150W, strain NUM1, stronger effect = lower value 1.01 | locus YDR159W, strain sac3, stronger effect = lower value 0.959 | locus YDR162C, strain NBP2, stronger effect = lower value 1.01 | locus YDR195W, strain ref2 1.01 | locus YDR297W, strain sur2, stronger effect = lower value 1.01 | locus YDR318W, strain mcm21, stronger effect = lower value 1.02 | locus YDR334W, strain swr1, stronger effect = lower value 1 | locus YDR335W, strain msn5, stronger effect = lower value 1.01 | locus YDR363W, strain ESC2, stronger effect = lower value 0.967 | locus YDR388W, stronger effect = lower value 1.02 | locus YDR392W, strain spt3, stronger effect = lower value 0.987 | locus YDR502C, strain sam2, stronger effect = lower value 1.02 | locus YEL003W, strain gim4, stronger effect = lower value 1.02 | locus YEL037C, strain rad23, stronger effect = lower value 1.01 | locus YEL061C, strain CIN8 (second series), stronger effect = lower value 1.01 | locus YEL061C, strain CIN8, stronger effect = lower value 1.01 | locus YER002W, strain NOP16, stronger effect = lower value 1.02 | locus YER015W, strain faa2, stronger effect = lower value 1.02 | locus YER016W, strain bim1, stronger effect = lower value 0.996 | locus YER110C, stronger effect = lower value 1.02 | locus YER111C, strain swi4, stronger effect = lower value 1 | locus YER155C, strain BEM2 (second series), stronger effect = lower value 1.06 | locus YER155C, strain BEM2, stronger effect = lower value 0.999 | locus YER167W, strain BCK2, stronger effect = lower value 0.993 | locus YFR010W, strain ubp6, stronger effect = lower value 1.03 | locus YGL078C, strain dbp3, stronger effect = lower value 1.01 | locus YGL086W, strain mad1, stronger effect = lower value 1 | locus YGL167C, strain pmr1, stronger effect = lower value 1.03 | locus YGL173C, strain kem1, stronger effect = lower value 1.01 | locus YGL227W, strain vid30, stronger effect = lower value 1.01 | locus YGL240W, strain doc1, stronger effect = lower value 1.03 | locus YGL248W, strain PDE1, stronger effect = lower value 1.03 | locus YGL253W, strain hxk2, stronger effect = lower value 1.01 | locus YGR078C, strain PAC10, stronger effect = lower value 1.02 and 1.01 | locus YGR135W, strain pre9, stronger effect = lower value 1.04 | locus YGR252W, strain gcn5, stronger effect = lower value 1.05 | locus YHR013C, strain ard1, stronger effect = lower value 1 | locus YHR027C, strain rpn1, stronger effect = lower value 1.01 | locus YHR030C, strain SLT2, stronger effect = lower value 1.01 and 0.999 | locus YHR079C, strain IRE1 (second series), stronger effect = lower value 1.01 | locus YHR079C, strain IRE1, stronger effect = lower value 0.999 | locus YHR094C, strain hxt1, stronger effect = lower value 1.01 | locus YHR129C, strain ARP1, stronger effect = lower value 1 | locus YHR142W, strain chs7, stronger effect = lower value 1.01 | locus YHR200W, strain rpn10, stronger effect = lower value 1.03 | locus YIL066C, strain RNR3, stronger effect = lower value 1.01 | locus YIL073C, strain SPO22, stronger effect = lower value 1.04 | locus YIL125W, strain kgd1, stronger effect = lower value 1.01 | locus YIR030C, strain dcg1, stronger effect = lower value 1.01 | locus YJL092W, strain hpr5, stronger effect = lower value 1.02 | locus YJL095W, strain BCK1 (second series), stronger effect = lower value 1.02 | locus YJL095W, strain BCK1, stronger effect = lower value 1.04 and 0.983 | locus YJL115W, strain asf1, stronger effect = lower value 1.01 | locus YJL129C, strain trk1, stronger effect = lower value 1.02 | locus YJL134W, strain LCB3, stronger effect = lower value 1.01 | locus YJL154C, strain vps35, stronger effect = lower value 1.02 | locus YJL164C, strain tpk1, stronger effect = lower value 1 | locus YJL166W, strain qcr8, stronger effect = lower value 1.05 | locus YJL168C, strain set2, stronger effect = lower value 1.02 | locus YJL187C, strain SWE1 (second series), stronger effect = lower value 1.03 | locus YJL187C, strain SWE1, stronger effect = lower value 1.02 | locus YJR043C, strain POL32, stronger effect = lower value 0.999 | locus YJR066W, strain TOR1, stronger effect = lower value 0.974 | locus YJR075W, strain HOC1, stronger effect = lower value 1.03 | locus YKL009W, strain mrt4, stronger effect = lower value 1.03 | locus YKL068W, stronger effect = lower value 0.999 | locus YKL085W, strain MDH1 (second series), stronger effect = lower value 1.03 | locus YKL085W, strain MDH1, stronger effect = lower value 1.03 | locus YKL160W, strain elf1, stronger effect = lower value 1.02 | locus YKR001C, strain vps1, stronger effect = lower value 1 | locus YKR026C, strain gcn3, stronger effect = lower value 0.993 | locus YKR091W, strain srl3, stronger effect = lower value 1.02 | locus YLL001W, strain dnm1, stronger effect = lower value 1.02 | locus YLL026W, stronger effect = lower value 1 | locus YLL041C, strain sdh2, stronger effect = lower value 1.01 | locus YLR027C, strain aat2, stronger effect = lower value 1 | locus YLR039C, strain RIC1, stronger effect = lower value 0.967 | locus YLR058C, strain SHM2, stronger effect = lower value 1.02 | locus YLR102C, strain apc9, stronger effect = lower value 1.01 | locus YLR113W, strain HOG1, stronger effect = lower value 1 | locus YLR221C, strain rsa3, stronger effect = lower value 1.02 | locus YLR258W, strain gsy2, stronger effect = lower value 1.01 | locus YLR262C, strain YPT6 (second series), stronger effect = lower value 0.964 | locus YLR262C, strain YPT6, stronger effect = lower value 0.978 | locus YLR268W, strain sec22, stronger effect = lower value 1.02 | locus YLR320W, strain mms22, stronger effect = lower value 1 | locus YLR330W, strain CHS5, stronger effect = lower value 1.01 | locus YLR342W, strain FKS1 (second series), stronger effect = lower value 1.01 | locus YLR342W, strain FKS1, stronger effect = lower value 1.02 | locus YLR357W, strain rsc2, stronger effect = lower value 1.02 | locus YLR370C, strain arc18, stronger effect = lower value 1.02 | locus YLR371W, strain rom2, stronger effect = lower value 1.01 | locus YLR384C, strain iki3, stronger effect = lower value 1.01 | locus YLR418C, strain cdc73, stronger effect = lower value 1.07 | locus YML016C, strain PPZ1, stronger effect = lower value 1.01 | locus YML032C, strain rad52, stronger effect = lower value 1.03 | locus YML120C, strain ndi1, stronger effect = lower value 1 | locus YML124C, strain tub3, stronger effect = lower value 1.02 | locus YMR058W, strain fet3, stronger effect = lower value 1.01 | locus YMR078C, strain ctf18, stronger effect = lower value 1.02 | locus YMR125W, strain sto1, stronger effect = lower value 1.02 | locus YMR129W, stronger effect = lower value 1.01 | locus YMR205C, strain PFK2, stronger effect = lower value 1.02 | locus YMR223W, strain ubp8, stronger effect = lower value 1.03 | locus YMR231W, strain pep5, stronger effect = lower value 1.01 | locus YMR307W, strain GAS1, stronger effect = lower value 1.06 | locus YNL067W, strain RPL9B, stronger effect = lower value 1.03 | locus YNL071W, strain lat1, stronger effect = lower value 1 | locus YNL153C, strain GIM3, stronger effect = lower value 1.02 | locus YNL175C, strain NOP13, stronger effect = lower value 0.997 | locus YNL183C, strain NPR1, stronger effect = lower value 0.928 | locus YNL197C, strain WHI3, stronger effect = lower value 0.994 | locus YNL209W, strain ssb2, stronger effect = lower value 1 | locus YNL224C, strain SQS1, stronger effect = lower value 0.99 | locus YNL233W, strain BNI4, stronger effect = lower value 1.02 | locus YNL248C, strain rpa49, stronger effect = lower value 0.952 | locus YNL250W, strain rad50, stronger effect = lower value 1.02 | locus YNL271C, strain bni1, stronger effect = lower value 1.02 | locus YNL298W, strain CLA4, stronger effect = lower value 1.02 | locus YNL307C, strain MCK1, stronger effect = lower value 1.03 | locus YNL322C, strain KRE1 (second series), stronger effect = lower value 1.01 | locus YNR049C, strain mso1, stronger effect = lower value 1.01 | locus YNR052C, strain pop2, stronger effect = lower value 1.01 | locus YOL012C, strain htz1 1.6 | locus YOL147C, strain pex11, stronger effect = lower value 1.01 | locus YOR001W, strain rrp6, stronger effect = lower value 1.03 | locus YOR061W, strain CKA2, stronger effect = lower value 1.01 | locus YOR069W, strain VPS5, stronger effect = lower value 1.01 | locus YOR070C, strain gyp1, stronger effect = lower value 1 | locus YOR080W, strain dia2, stronger effect = lower value 1.03 | locus YOR083W, strain WHI5 (second series), stronger effect = lower value 0.976 | locus YOR083W, strain WHI5, stronger effect = lower value 1.05 | locus YOR106W, strain vam3, stronger effect = lower value 1.02 | locus YOR136W, strain idh2, stronger effect = lower value 1.02 | locus YOR144C, strain elg1, stronger effect = lower value 1.01 | locus YOR184W, strain ser1, stronger effect = lower value 1.03 | locus YOR231W, strain MKK1, stronger effect = lower value 1 | locus YOR265W, strain rbl2, stronger effect = lower value 1 | locus YOR270C, strain vph1, stronger effect = lower value 1.02 | locus YOR290C, strain snf2, stronger effect = lower value 1 | locus YOR316C, strain cot1, stronger effect = lower value 1.02 | locus YPL051W, strain arl3, stronger effect = lower value 1.02 | locus YPL055C, strain LGE1, stronger effect = lower value 1.04 and 1.01 | locus YPL078C, strain atp4, stronger effect = lower value 1.03 | locus YPL106C, strain sse1, stronger effect = lower value 0.989 | locus YPL240C, strain hsp82, stronger effect = lower value 0.999 | locus YPL241C, strain CIN2, stronger effect = lower value 1.01 | locus YPL256C, strain CLN2, stronger effect = lower value 0.998 | locus YPR119W, strain clb2, stronger effect = lower value 1.02 | locus YPR141C, strain kar3, stronger effect = lower value 1.01 | locus YPR163C, strain tif3, stronger effect = lower value 1.02 | locus YPR167C, strain met16, stronger effect = lower value 1.01 | strain wtn01, stronger effect = lower value 1.02
